Unmarked numbers belong to inactive results.
Tested on: Caenorhabditis elegans L1 (N2)
Assay: survival and reproduction score of C. elegans L1 (0: 0-10 living worms, 1: 11-20, 2: 21-50, 3: >50, 4: overgrown) (score 0-4); higher = more worms, less nematicidal, active = 1 or less; extreme values may be limits of the assay
Settings: 60 µM; 6 days; temperature: 20 °C
Procedure, shortened: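 In liquid NGM with E. coli HB101, approximately 20 synchronized C. elegans N2 L1s per 96-well well were exposed to compound at 60 µM final (0.6% v/v DMSO) for 6 days at 20 °C with shaking at 200 rpm in sealed plates. Survival and reproduction were judged under a dissection microscope as an ordinal rating of living worms per well. Ratings went from 0 (0–10 worms) to 4 (overgrown, starved) and were averaged over two biological replicates.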

Cc1ccc(-c2noc(-c3ccc(Cl)cc3)n2)cc1
survival and reproduction score: 4

COc1cccc(-c2noc(COc3ccc(Cl)cc3)n2)c1
survival and reproduction score: 4

Cc1ccccc1CSc1nnc(-c2ccco2)o1
survival and reproduction score: 0 (active)

CC1CCN(C(=O)CSc2nnc(-c3cccc(Cl)c3)o2)CC1
survival and reproduction score: 4

Cc1ccc(-c2nnc(SCC(=O)Nc3cc(C)ccc3C)o2)cc1
survival and reproduction score: 4

COc1cccc(-c2noc(-c3c(F)cccc3F)n2)c1
survival and reproduction score: 4

Cc1ccc(-c2noc(-c3ccc(Br)o3)n2)s1
survival and reproduction score: 0 (active)

CCOc1ccccc1-c1nnc(SCC(=O)Nc2ccccc2)o1
survival and reproduction score: 4

Fc1ccc(-c2nc(-c3ccc4c(c3)OCO4)no2)cc1
survival and reproduction score: 4

COc1cccc(-c2noc(COc3cccc(C)c3C)n2)c1
survival and reproduction score: 2

CCN(CC)C(=O)CSc1nnc(-c2ccc(Br)cc2)o1
survival and reproduction score: 4

O=C(CSc1nnc(-c2ccccc2)o1)Nc1cccc(C(F)(F)F)c1
survival and reproduction score: 4

O=C(CSc1nnc(-c2ccccc2)o1)Nc1ccc(F)cc1F
survival and reproduction score: 4

Cc1ccc(CSc2nnc(-c3cccc(Br)c3)o2)c(C)c1
survival and reproduction score: 4

CCOC(=O)c1ccc(OCc2nc(-c3cccs3)no2)cc1
survival and reproduction score: 4

Fc1ccc(-c2nc(-c3cccc(C(F)(F)F)c3)no2)cc1
survival and reproduction score: 4

COc1ccccc1-c1noc(-c2ccc(C(C)(C)C)cc2)n1
survival and reproduction score: 4

Clc1ccc(-c2noc(-c3ccc4c(c3)OCCO4)n2)cc1
survival and reproduction score: 4

COc1ccccc1-c1nc(-c2ccccc2)no1
survival and reproduction score: 4

Cc1ccccc1OCc1nc(-c2ccc(F)cc2)no1
survival and reproduction score: 4

COc1ccc(-c2nc(-c3ccc(Cl)cc3)no2)cc1
survival and reproduction score: 4

Cc1ccc(C(=O)Nc2ccccc2-c2nc(-c3ccncc3)no2)cc1C
survival and reproduction score: 4

COc1ccc(-c2noc(-c3ccc(C)c(C)c3)n2)cc1
survival and reproduction score: 2

Cc1ccc(C(=O)CSc2nnc(-c3ccco3)o2)o1
survival and reproduction score: 4

CC(C)C(=O)Nc1ccccc1-c1nc(-c2cccnc2)no1
survival and reproduction score: 0 (active)

Clc1ccccc1-c1nc(-c2ccc3c(c2)OCO3)no1
survival and reproduction score: 4

Cc1ccc(-c2noc(COc3ccc(Cl)c(C)c3)n2)cc1
survival and reproduction score: 4

Clc1ccc(-c2noc(-c3ccccc3Cl)n2)cc1
survival and reproduction score: 3

O=C(NC1CCCCC1)c1ccccc1-c1nc(-c2ccc(F)cc2)no1
survival and reproduction score: 4

Cc1csc(NC(=O)CSc2nnc(-c3ccccc3Cl)o2)n1
survival and reproduction score: 4

COc1ccccc1-c1nnc(SCC(=O)Nc2ccccc2Cl)o1
survival and reproduction score: 4

O=C(CSc1nnc(-c2ccco2)o1)NC1CCCCC1
survival and reproduction score: 4

CCOc1cc(-c2nc(-c3ccc(C)nc3OC)no2)cc(OCC)c1OCC
survival and reproduction score: 4

COc1ccccc1CC(=O)Nc1ccc(-c2noc(-c3ccc(Cl)cc3)n2)cc1
survival and reproduction score: 4

COc1ccccc1OCc1nc(-c2ccccc2)no1
survival and reproduction score: 4

CCOc1ccccc1-c1nnc(SCc2ccccc2)o1
survival and reproduction score: 4

COc1cccc(-c2noc(-c3ccc(C)cc3)n2)c1
survival and reproduction score: 0 (active)

Cc1ccccc1OCc1nc(-c2cccc(NC(=O)c3ccco3)c2)no1
survival and reproduction score: 4

Cc1ccccc1CSc1nnc(-c2ccncc2)o1
survival and reproduction score: 4

Brc1ccc(-c2noc(-c3cccs3)n2)cc1
survival and reproduction score: 0 (active)

Cc1cccc(OCc2nc(-c3ccccc3Cl)no2)c1
survival and reproduction score: 4

Cc1cccc(OC(C)c2nc(-c3cccnc3)no2)c1 (stereo unspecified)
survival and reproduction score: 4

COc1ccc(C(=O)CSc2nnc(-c3ccccc3)o2)cc1
survival and reproduction score: 4

Cc1ccc(-c2nc(-c3ccccc3Br)no2)cc1
survival and reproduction score: 4

NC(=O)COc1ccccc1-c1nc(-c2ccccc2Cl)no1
survival and reproduction score: 4

COc1ccc(Cl)cc1-c1noc(COc2ccc(Cl)cc2)n1
survival and reproduction score: 4

CC(C)(C)NC(=O)CSc1nnc(-c2ccc(C(C)(C)C)cc2)o1
survival and reproduction score: 4

O=C(Nc1ccc(-c2noc(-c3ccccn3)n2)cc1)c1cccc(Cl)c1
survival and reproduction score: 4

O=C(CSc1nnc(-c2ccc(Br)cc2)o1)Nc1nccs1
survival and reproduction score: 4

COC(=O)CSc1nnc(-c2ccc(C(C)(C)C)cc2)o1
survival and reproduction score: 3.5

COc1ccc(-c2nc(-c3ccc(C(F)(F)F)cc3)no2)cc1
survival and reproduction score: 4

Cc1ccccc1OCc1nc(-c2ccccc2)no1
survival and reproduction score: 4

O=C(CSc1nnc(-c2ccco2)o1)Nc1ccc(F)cc1
survival and reproduction score: 3.5

Clc1ccccc1-c1noc(-c2cccnc2)n1
survival and reproduction score: 4

COc1ccccc1-c1nc(-c2ccc(Cl)cc2Cl)no1
survival and reproduction score: 4

Cc1ccccc1-c1noc(COc2ccc(Cl)cc2Cl)n1
survival and reproduction score: 4

Cc1ccccc1-c1nnc(SCc2ccc(F)cc2)o1
survival and reproduction score: 3.5

Cc1ccc(OCc2nc(-c3ccccc3Cl)no2)c(C)c1
survival and reproduction score: 4

COc1cccc(-c2noc(CSc3ccccc3)n2)c1
survival and reproduction score: 4

Cc1cccc(-c2noc(COc3cc(C)ccc3C)n2)c1
survival and reproduction score: 2

Clc1cccc(OCc2nc(-c3cccs3)no2)c1
survival and reproduction score: 0 (active)

CCCOc1ccc(-c2nc(-c3cccnc3)no2)cc1
survival and reproduction score: 0 (active)

COc1ccc(-c2nnc(SCC(=O)Nc3ccc(C(C)C)cc3)o2)cc1
survival and reproduction score: 4

COc1nc(-c2ccc(C)cc2)ccc1-c1noc(C)n1
survival and reproduction score: 4

CCCOc1ccc(-c2ccc(-c3nc(-c4ccccn4)no3)cc2)cc1
survival and reproduction score: 4

CC(=O)c1cccc(NC(=O)CSc2nnc(-c3ccccc3)o2)c1
survival and reproduction score: 4

Cc1ccc(-c2noc(COc3ccccc3Cl)n2)cc1
survival and reproduction score: 4

Cc1cc(Cl)ccc1OCc1nc(-c2ccc(F)cc2)no1
survival and reproduction score: 4

Fc1cccc(Cl)c1CSc1nnc(-c2ccccc2Cl)o1
survival and reproduction score: 4

COc1ccccc1-c1nnc(SCC(=O)Nc2ccc(F)cc2)o1
survival and reproduction score: 4

Brc1ccc(-c2nc(-c3ccc4c(c3)OCO4)no2)cc1
survival and reproduction score: 4

Cc1cccc(C)c1NC(=O)CSc1nnc(-c2ccncc2)o1
survival and reproduction score: 4

O=C(CSc1nnc(-c2cc3ccccc3o2)o1)NC1CC1
survival and reproduction score: 4

COc1ccc(-c2noc(COc3ccc(C)cc3C)n2)cc1
survival and reproduction score: 4

Cc1ccc(-c2nnc(SCc3ccccc3)o2)cc1
survival and reproduction score: 0 (active)

Brc1ccc(-c2noc(-c3ccco3)n2)o1
survival and reproduction score: 4

CC1Cc2ccccc2N1C(=O)CSc1nnc(-c2ccccc2)o1 (stereo unspecified)
survival and reproduction score: 4

Cc1ccccc1-c1nc(-c2ccccc2Cl)no1
survival and reproduction score: 0 (active)

Cc1ccccc1-c1nnc(SCC(=O)Nc2cc(C(F)(F)F)ccc2N2CCOCC2)o1
survival and reproduction score: 4

Cc1cc(Br)ccc1OCc1nc(-c2cccnc2)no1
survival and reproduction score: 4

Clc1ccc(OCc2nc(-c3cccs3)no2)cc1
survival and reproduction score: 2.5

Clc1ccc(-c2nc(-c3ccc4c(c3)OCO4)no2)cc1
survival and reproduction score: 4

CC(Sc1nnc(-c2ccccc2)o1)C(=O)Nc1nccs1 (stereo unspecified)
survival and reproduction score: 4

CC(C)Oc1ccc(-c2nc(-c3cccnc3)no2)cc1
survival and reproduction score: 0 (active)

Cc1ccc(-c2nc(-c3ccccc3Cl)no2)c(Cl)c1
survival and reproduction score: 4

O=C(CSc1nnc(-c2cccnc2)o1)c1ccc2ccccc2c1
survival and reproduction score: 4

CCOc1nc(C)ccc1-c1noc(-c2ccccc2F)n1
survival and reproduction score: 4

CNC(=O)c1ccccc1-c1nc(-c2ccccc2Cl)no1
survival and reproduction score: 4

COc1ccc(-c2nnc(SCC(=O)Nc3ccc(C)cc3Br)o2)cc1
survival and reproduction score: 4

COc1ccc(-c2nnc(SCC(=O)Nc3cccc(Cl)c3Cl)o2)cc1
survival and reproduction score: 4

Cc1cc(Cl)ccc1NC(=O)CSc1nnc(-c2ccncc2)o1
survival and reproduction score: 4

Cc1ccc(OCc2nc(-c3ccc(Cl)cc3)no2)c(C)c1
survival and reproduction score: 4

Cc1ccc(-c2noc(-c3ccc(C)cc3)n2)cc1
survival and reproduction score: 0.5 (active)

Cc1ccc(SCc2nc(-c3ccccc3)no2)cc1
survival and reproduction score: 4

COc1ccc(-c2noc(COc3ccc(C)cc3Br)n2)cc1
survival and reproduction score: 4

CCC(=O)Nc1ccccc1-c1nc(-c2ccncc2)no1
survival and reproduction score: 1 (active)

Cc1cccc(OCc2nc(-c3ccc(Br)cc3)no2)c1
survival and reproduction score: 4

CC(=O)Nc1c(C)ccc(CNC(=O)CSc2nnc(-c3ccc(C(C)(C)C)cc3)o2)c1C
survival and reproduction score: 4

C=CCOc1cccc(-c2nc(-c3cccnc3)no2)c1
survival and reproduction score: 0 (active)

Cc1ccc(-c2nc(-c3ccccn3)no2)cc1C
survival and reproduction score: 3.5

Cc1ccc(-c2noc(COc3cc(C)cc(C)c3)n2)cc1
survival and reproduction score: 4

Cc1ccc(OC(C)c2nc(-c3ccncc3)no2)cc1C (stereo unspecified)
survival and reproduction score: 4

Cc1cc(OCc2nc(-c3cccnc3)no2)c(C)c(C)c1Br
survival and reproduction score: 4

Cc1ccc(Cl)cc1NC(=O)CSc1nnc(-c2ccncc2)o1
survival and reproduction score: 4

N#Cc1cccc(CSc2nnc(-c3ccncc3)o2)c1
survival and reproduction score: 4

COc1ccc(OCc2nc(-c3ccccc3)no2)cc1
survival and reproduction score: 4

CCc1ccc(OCc2nc(-c3cccnc3)no2)cc1
survival and reproduction score: 4

Cc1cc(C)c(OCc2nc(-c3ccncc3)no2)c(C)c1
survival and reproduction score: 4

Ic1ccc(CSc2nnc(-c3ccccc3)o2)cc1
survival and reproduction score: 4

Cc1cccc(-c2noc(COc3ccccc3Cl)n2)c1
survival and reproduction score: 4

COc1ccc(-c2noc(CSc3nc4cc(C)ccc4[nH]3)n2)cc1
survival and reproduction score: 4

CCc1ccc(OCc2nc(-c3ccc(Cl)cc3)no2)cc1
survival and reproduction score: 4

c1ccc(-c2nnc(SCc3cccnc3)o2)cc1
survival and reproduction score: 4

COc1nc2ccc(C)cc2cc1-c1noc(-c2cccnc2)n1
survival and reproduction score: 4

CCOc1ccccc1-c1nnc(SCC(=O)Nc2nc(C)cs2)o1
survival and reproduction score: 4

COc1ccc(-c2noc(CSc3ccc(C)cc3)n2)cc1
survival and reproduction score: 4

— the supplement of paper PMC11219838
